Holding throughout (assay): NCI-60 one-dose screen, 48 h (100 = growth as untreated, 0 = no growth, -100 = all killed)
Common to all, as to conditions: 10 µM unless noted

The test system of experiment [1] is DU-145 prostate.
Experiment [2] deals with K-562 leukemia.
Experiment [3] concerns MALME-3M melanoma.
The subject of experiment [4] is MDA-MB-231 breast.
In experiment [5] the test system is RXF 393 renal.
Experiment [6] has as its system SF-268 CNS.
The subject of experiment [7] is SF-295 CNS.
Experiment [8] deals with SF-539 CNS.
In experiment [9] the test system is UACC-257 melanoma.
Experiment [10] relates to M14 melanoma.

“And” between values parts separate entries of the source, which are not always exact repeats. Equal entries are not always repeated. This is part of a sample that, as a whole, favours compounds with a hit. Of some 83,000 tested, about 20% had one in any assay.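 48-hour exposure, single concentration, 96-well plates; percent growth endpoint where 0 means no net growth. Active: below 10.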 The source made the active and inactive calls.

As to `CN1CCN(CCNC(=O)c2cccc(CN3c4cccc5c4C(=Cc4cccnc43)N(C)C5=O)c2)CC1`, the growth in experiment [1] is 68.1% (inactive); in [2], 30% (inactive); in [3], 49.3% (inactive); in experiment [4], 31.7% (inactive); in [5] it was 26.6% (inactive); in experiment [6], 59.3% (inactive). The growth in experiment [7] was 42.5% (inactive); in experiment [8] it was 33.5% (inactive); in experiment [9], 50% (inactive); in [10], 45.4% (inactive).
For the compound `O=C(N=Nc1c(O)[nH]c2ccccc12)Nc1ccccc1Cl`, the growth in [1] is 98.8% (inactive); in experiment [2], 88.1% (inactive); in experiment [3] it was 96.9% (inactive); in experiment [4], 85.1% (inactive); in [5] it was 101% (inactive); in [6] it was 96.8% (inactive). The growth in experiment [7] was 94.1% (inactive); in [8], 95.7% (inactive); in experiment [9], 92% (inactive); in [10], 94.7% (inactive).
In the case of `COc1cc2cc(NCc3ccncc3)nc(C)c2cc1OC`, the growth in experiment [1] was 107% (inactive); in experiment [2], 126% (inactive); in experiment [3], 108% (inactive); in experiment [4], 85.9% (inactive); in [5], 98.5% (inactive); in [6], 81.9% (inactive). Further, the growth in experiment [7] is 71.3% (inactive); in experiment [8], 89.3% (inactive); in [9], 79.3% (inactive); in experiment [10], 82% (inactive).
Consider `BrC1=C(Br)C(Br)(Br)C(Br)=C1Br`, for which the growth was 106% (inactive) in [1]; 32.9% (inactive) in experiment [2]; 106% (inactive) in experiment [3]; 73.7% (inactive) in experiment [4]; 75.1% (inactive) in experiment [5]; 97.8% (inactive) in experiment [6]. Besides, the growth in experiment [7] was 113% (inactive); in experiment [8], 82.2% (inactive); in experiment [9], 84.7% (inactive); in experiment [10] it was 65.2% (inactive).
On to `COc1cc(/C=C2\C(=O)N(CCCCn3c4ccccc4c(=O)c4ccccc43)c3ccccc32)cc(OC)c1O`, for which the growth in experiment [1] is 60.4% (inactive); in experiment [2], 15.6% (inactive); in [3], 66.3% (inactive); in [4], 70% (inactive); in experiment [5], 70.5% (inactive); in [6], 60.1% (inactive). Also, the growth was 84% (inactive) in experiment [7], 64.3% (inactive) in experiment [8], 81.7% (inactive) in experiment [9] and 52.3% (inactive) in [10].
Take `CCOC(=O)c1cc2c(n1Cc1cc(OC)cc(OC)c1Br)-c1nc(NC(C)=O)sc1CCC2`: the growth in experiment [1] is 89.3% (inactive); in experiment [2] it was 81.4% (inactive); in experiment [3], 122% (inactive); in experiment [4], 74.7% (inactive); in experiment [5], 61% (inactive); in [6], 67.1% (inactive). The growth was 76.4% (inactive) in [7], 85.6% (inactive) in [8], 53% (inactive) in [9] and 84.9% (inactive) in experiment [10].
For `COc1ccc(S(=O)(=O)Nc2cc(Sc3cccc4cccnc34)c(O)c3ccccc23)cc1`, the growth in [1] was 19.5% (inactive); in experiment [2] it was -7.46% (active); in experiment [3], 6.25% (active); in experiment [4], 25% (inactive); in experiment [5], 18.8% (inactive); in [6] it was 11.3% (inactive). For the same compound, the growth was 22.3% (inactive) in [7], -6.48% (active) in [8], -17% (active) in experiment [9] and -13.4% (active) in experiment [10].
With `COc1ccc2c(c1)CCNC21C(=O)Nc2c(Br)cc(Br)cc21` (stereo not given), the growth was 110% (inactive) in experiment [1]; 98.8% (inactive) in [2]; 88.3% (inactive) in [3]; 74.7% (inactive) in experiment [4]; 133% (inactive) in [5]; 100% (inactive) in [6]. The growth is 103% (inactive) in experiment [7], 94% (inactive) in experiment [8], 100% (inactive) in [9] and 97.7% (inactive) in experiment [10].
For `O=C1/C(=C/c2ccccc2[N+](=O)[O-])Cc2ccccc21`, the growth in [1] is 32.7% (inactive) and 41.5% (inactive); in [2] it was 10.5% (inactive) and 6.16% (active); in experiment [3] it was 23.7% (inactive) and 60.2% (inactive); in experiment [4] it was -9.95% (active) and 31.3% (inactive); in experiment [5], -4.67% (active) and -0.599% (active); in experiment [6], 66% (inactive) and 42.8% (inactive). Moreover, the growth was 23% (inactive) and 28.3% (inactive) in experiment [7]; 24.2% (inactive) and 34.3% (inactive) in experiment [8]; 64.4% (inactive) and 71.8% (inactive) in experiment [9]; 42.7% (inactive) and 57.8% (inactive) in experiment [10].
Turning to `O=C(c1ccc(Nc2nccc(NCCCNc3ccnc4cc(Cl)ccc34)n2)cc1)N1CCCCC1`, the growth was 39.1% (inactive) in experiment [1]; 18.8% (inactive) in [2]; 17.2% (inactive) in [3]; 36.2% (inactive) in [4]; 61% (inactive) in experiment [5]; 36.5% (inactive) in [6]. The growth in experiment [7] was 37.2% (inactive); in experiment [8] it was 35.5% (inactive); in experiment [9] it was 36.7% (inactive); in [10] it was 35% (inactive).
With `COc1ccc(-c2cc(-c3cccnc3)nc3sc4c(Cl)nnnc4c23)cc1OC`, the growth in experiment [1] was 94.2% (inactive); in experiment [2] it was 15.8% (inactive); in [3] it was 107% (inactive); in [4], 77.9% (inactive); in experiment [5], 104% (inactive); in experiment [6] it was 96.7% (inactive). The growth in [7] was 101% (inactive); in experiment [8], 101% (inactive); in [9], 78.4% (inactive); in experiment [10] it was 88.6% (inactive).
As for `C#CCOc1cccc(Nc2ncc3ncn(C4CCN(C(=O)CCl)C4)c3n2)c1` (stereo not given), the growth in [1] is 84% [6.25 µM] (inactive); in [2] it was 5.61% [6.25 µM] (active); in [3] it was 14.3% [6.25 µM] (inactive); in experiment [4], 2.24% [6.25 µM] (active); in experiment [5] it was -51.9% [6.25 µM] (active); in [6], 40.2% [6.25 µM] (inactive). Further, the growth in experiment [7] is 89% [6.25 µM] (inactive); in [8], 68.7% [6.25 µM] (inactive); in [9] it was 72.6% [6.25 µM] (inactive); in [10] it was 24% [6.25 µM] (inactive).

The values are drawn from PubChem BioAssay (NCI).
